Screening data as filed in PubChem BioAssay.
Hits are enriched below; roughly 0.74% of the tested compounds scored in any of these assays.
PGK inhibitor = blocks T. brucei phosphoglycerate kinase; P07378; PGK/GAPDH coupled, Kinase-Glo luminescence, 60 min; Potency, µM (highest dose often 57.5 µM), usual class: inhibitors; hit rate 0.043% among 380,000; also: nearly all actives have a fitted effect of over 60% in size
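Recombinant glycosomal PGK reaction used 1,3-bisphosphoglycerate generated in-well by GAPDH (100nM final) in 100mM TEA pH 7.6, 5mM MgCl2, 0.01% Tween-20. After 60 minutes at room temperature, ATP was read by Kinase-Glo Plus luminescence end-point.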
APEX1 inh = APE1 (human) endonuclease inhibition | P27695 | recombinant APE1, TAMRA/BHQ-2 abasic DNA cleavage fluorescence | Potency, µM (titrated, usually from 65.8 µM), most hits filed as inhibitors | hit rate 0.35% among 350,000; also: nearly all actives have a fitted effect of over 55% in size
Target sequence (P27695 whole entry, looked up): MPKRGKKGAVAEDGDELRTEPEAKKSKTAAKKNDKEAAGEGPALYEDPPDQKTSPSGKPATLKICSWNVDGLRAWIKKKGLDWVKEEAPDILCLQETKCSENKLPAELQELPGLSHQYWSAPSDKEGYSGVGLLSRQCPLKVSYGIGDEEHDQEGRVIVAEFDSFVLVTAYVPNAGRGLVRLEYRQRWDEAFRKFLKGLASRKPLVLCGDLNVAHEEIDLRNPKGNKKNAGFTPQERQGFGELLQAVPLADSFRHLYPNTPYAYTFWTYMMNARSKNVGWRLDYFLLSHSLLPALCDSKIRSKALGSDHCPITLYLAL
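APE1 at 0.75 nM final was preincubated with compound 15 min at room temperature, then 50 nM double-stranded THF abasic-site substrate (5'-TAMRA/3'-BHQ-2) was added. Fluorescence (ex 525/em 598 nm) was read kinetically; third-minus-first read gave activity.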
BLM inh = Bloom syndrome helicase (human) inhibition; P54132; recombinant BLM DNA unwinding, fluorescence dequenching; Potency, µM (series often up to 56.1 µM), most hits filed as inhibitors; hit rate 0.2% among 350,000; also: nearly all actives have a fitted effect of over 35% in size
RECQ1 helicase = inhibitors of human RECQ1 DNA helicase | P46063 | RECQ1 DNA unwinding, red fluorescence kinetic read | Potency, µM (top dose mostly 57.3 µM), most hits filed as inhibitors | hit rate 0.54% among 240,000; also: nearly all actives have a fitted effect of over 30% in size
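50 nM RECQ1T1 preincubated 15 min with compound in Tris pH 8.0 buffer with MgCl2, DTT, Tween-20 and 2.5 ug/ml poly(dI-dC); started with 200 nM TAMRA/BHQ-2 forked duplex and 2 mM ATP. Unwinding read as fluorescence (525/598 nm), two reads 2 h apart.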
FEN1 inh-1 = blocks human flap endonuclease 1 | Recombinant FEN1 flap cleavage, fluorescence, 15 min | Potency, µM (highest dose often 114 µM), usual class: inhibitors | hit rate 0.35% among 390,000; also: nearly all actives have a fitted effect of over 65% in size
Target sequence (P39748 whole entry, looked up): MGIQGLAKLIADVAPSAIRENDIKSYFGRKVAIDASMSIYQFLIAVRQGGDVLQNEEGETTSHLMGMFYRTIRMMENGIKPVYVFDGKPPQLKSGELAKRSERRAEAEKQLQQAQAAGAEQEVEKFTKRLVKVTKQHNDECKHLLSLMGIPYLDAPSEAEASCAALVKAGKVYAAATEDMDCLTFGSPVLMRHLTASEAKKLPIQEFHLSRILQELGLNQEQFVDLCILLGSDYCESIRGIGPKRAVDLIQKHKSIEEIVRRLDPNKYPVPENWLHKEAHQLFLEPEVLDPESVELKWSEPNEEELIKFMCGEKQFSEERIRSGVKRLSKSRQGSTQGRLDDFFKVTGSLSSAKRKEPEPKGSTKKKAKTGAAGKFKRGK
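With each library titrated from low to high concentration, compounds met 10 nM FEN1 for 15 min at room temperature before 50 nM substrate was added; readings at 0 and 15 min fed four-parameter Hill curve fits.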
FEN1 inh-2 = confirmation of human FEN1 inhibitors; shares compounds with FEN1 inh-1; FEN1 flap cleavage, TAMRA/BHQ2 fluorogenic DNA substrate; Potency, µM, hits mostly inhibitors; hit rate 79% among 880; AID 720498; also: nearly all actives have a fitted effect of over 60% in size
Large screens that a line does not name were inactive (follow-up assays come after a bar, where shown). Calls follow the shape of the dose curve; as a rule, active = well fitted curve in the direction sought with a large enough effect; inconclusive = small, poorly fitted or top-dose-only effect, or another doubt; inactive = no such curve, though single readings can be large; an effect the other way counts as inactive or inconclusive.

O=C1c2cccc3cc([N+](=O)[O-])cc(c23)C(=O)N1/N=C/c1ccc(O)cc1O	APEX1 inh inconclusive, FEN1 inh-1 inconclusive | FEN1 inh-2 43
CCCCn1c(/N=C/c2ccccc2NS(=O)(=O)c2ccc(C)cc2)nc2ccccc21	none
O=C(Nc1nnc(-c2cccs2)o1)c1ccco1	none
Cc1ccc(-c2cc(C(=O)Nc3ccc(S(=O)(=O)Nc4ncccn4)cc3)[nH]n2)c(O)c1C	FEN1 inh-1 inconclusive | FEN1 inh-2 inconclusive
COCCn1c(N)c(S(=O)(=O)c2cccs2)c2nc3ccccc3nc21	BLM inh inconclusive
c1ccc2c(c1)-c1cccc3cncc-2c13	FEN1 inh-1 inconclusive (no result: APEX1 inh, BLM inh, RECQ1 helicase) | FEN1 inh-2 inconclusive
CC(C)(C)c1cc(CCC(=O)NN)cc(C(C)(C)C)c1O	none
CCOC(=O)c1nc2sc3c(c2c(=O)[nH]1)CCCC3	none
Oc1ccc(/C=N/Nc2ccc(Cl)nn2)c(O)c1O	BLM inh inconclusive, FEN1 inh-1 inconclusive (no result: RECQ1 helicase) | FEN1 inh-2 38
COc1ccccc1/C=N/N1C(=O)c2cccc3cccc(c23)C1=O	none
Cc1ccc2[nH]c(O)c(N=NC(=O)c3ccc(NS(=O)(=O)c4cccs4)cc3)c2c1	FEN1 inh-1 inconclusive
CN(C)c1ccc2nc3ccc(=O)cc-3sc2c1	PGK inhibitor inconclusive (no result: APEX1 inh, BLM inh, RECQ1 helicase, FEN1 inh-1) | FEN1 inh-2 43
O=C(NN=C1CCCC1)c1cc(Br)ccc1O	none (no result: RECQ1 helicase)
Cc1ccc(C)n1-c1cccc(C(=O)O)c1	APEX1 inh 1.8µM, BLM inh inconclusive, RECQ1 helicase inconclusive (no result: PGK inhibitor, FEN1 inh-1) | FEN1 inh-2 21
Nc1ccc(O)c2c1C(=O)c1ccccc1C2=O	PGK inhibitor inconclusive, BLM inh 14µM, FEN1 inh-1 35µM | FEN1 inh-2 43
CC(=O)Nc1sc2c(c1-c1nc3ccccc3s1)CCNC2	none (no result: PGK inhibitor, APEX1 inh, BLM inh, RECQ1 helicase, FEN1 inh-1) | FEN1 inh-2 3.4
Cc1nc2nc[nH]n2c(=O)c1NS(C)(=O)=O	none
Cc1cccc2c(N=NC(=O)c3ccc(NS(=O)(=O)c4cccs4)cc3)c(O)[nH]c12	PGK inhibitor inconclusive, APEX1 inh inconclusive, FEN1 inh-1 inconclusive (no result: BLM inh, RECQ1 helicase) | FEN1 inh-2 34
NS(=O)(=O)c1ccc(N=Nc2c(O)c(C(=O)O)cc3ccccc23)cc1	FEN1 inh-1 inconclusive | FEN1 inh-2 inconclusive
Cc1ccc2[nH]c(C)c(/C=C/c3cc[n+](C)cc3)c2c1	FEN1 inh-1 inconclusive (no result: RECQ1 helicase)
CCCCn1c(N)c(N(CCC(C)C)C(=O)COC(=O)c2ccc([N+](=O)[O-])s2)c(=O)[nH]c1=O	none (no result: BLM inh, RECQ1 helicase) | FEN1 inh-2 7.6
O=C1c2ccccc2C(=O)c2c(O)c(O)cc(O)c21	PGK inhibitor inconclusive, APEX1 inh 19µM, RECQ1 helicase 6.3µM, FEN1 inh-1 inconclusive | FEN1 inh-2 38
COc1ccc(/C=C2/SC(=S)N(c3ccc(S(=O)(=O)Nc4nccs4)cc3)C2=O)cc1	RECQ1 helicase inconclusive, FEN1 inh-1 50µM | FEN1 inh-2 60
Cc1ccc(CNC(=O)C(OC(=O)c2cccs2)C(C)C)cc1 (stereo not given)	none (no result: RECQ1 helicase)
CC(C)CC(=O)NC(=S)Nc1cccc(NC(=O)c2ccccc2Cl)c1	none
COc1ccc(/C=C2\N=C(SC)SC2=O)cc1OC	none
CO/N=C\c1ccc(C(=O)N2[C@H](c3ccc(C)cc3)[C@@H](C)CC[C@H]2C(=O)OC)cc1	none (no result: PGK inhibitor, FEN1 inh-1)
C/C(=N/NC(=O)c1ccco1)c1cccc(NC(=O)c2ccc(C)s2)c1	none | FEN1 inh-2 inconclusive
O=C(O)c1cccc(N2CCCC2)c1	none
CCN1CCc2c(sc(NC(=O)CSc3ccccc3)c2-c2nc3ccccc3s2)C1	none (no result: APEX1 inh, RECQ1 helicase)
N=C1/C(=C/c2ccc(-c3cccc(C(=O)O)c3)o2)C(=O)N=C2SC(CC(=O)N3CCOCC3)=NN12	PGK inhibitor inconclusive, APEX1 inh inconclusive, FEN1 inh-1 35µM (no result: RECQ1 helicase) | FEN1 inh-2 67
CCc1noc(C)c1C(=O)OC(C)C(=O)c1c(C)[nH]c2ccccc12 (stereo not given)	none (no result: BLM inh, RECQ1 helicase)
O=C(O)CC(C(=O)O)N1C(=O)/C(=C/c2ccc(-c3nc4ccccc4s3)o2)SC1=S (stereo not given)	PGK inhibitor 25µM, RECQ1 helicase inconclusive, FEN1 inh-1 35µM | FEN1 inh-2 60
COc1cccc(N(CC(=O)N2CCN(c3ccccc3OC)CC2)S(C)(=O)=O)c1	none
O=C(O)Cc1ccc(N=Nc2c(O)c(C(=O)O)cc3ccccc23)cc1	PGK inhibitor inconclusive, APEX1 inh inconclusive, RECQ1 helicase inconclusive, FEN1 inh-1 50µM | FEN1 inh-2 67
COc1cc(C(=O)Nc2ccc(C)cn2)ccc1OCC(=O)N1CCOCC1	none (no result: BLM inh, RECQ1 helicase)
O=C1c2ccccc2C(=O)N1CC1c2ccccc2CCN1S(=O)(=O)c1cnc[nH]1 (stereo not given)	none
COc1ccc(/C=C2\SC(=S)N(C(Cc3ccccc3)C(=O)O)C2=O)cc1 (stereo not given)	none
CCOC(=O)[C@H](CCc1ccccc1)N[C@@H](C)C(=O)N1CCC[C@@H]1C(=O)O	none (no result: BLM inh, RECQ1 helicase)
O=C(COc1ccccc1-c1ccccc1)N/N=C/c1cccc2ccccc12	none
Cc1ccc2c(c1)c(/C=C/c1cc[n+](C)cc1)c(C)n2C	FEN1 inh-1 inconclusive (no result: RECQ1 helicase) | FEN1 inh-2 34
O=C(O)CC1(c2ccccc2)C(=O)c2ccccc2C1=O	none
O=C(NN=C1CCCC1)c1ccc(O)cc1O	none (no result: RECQ1 helicase) | FEN1 inh-2 43
Cc1cc(C)cc(OCC(O)CN2CCC(CN3C(=O)c4cccc5cccc(c45)C3=O)CC2)c1 (stereo not given)	FEN1 inh-1 inconclusive | FEN1 inh-2 inconclusive
O=C1C(=Cc2ccco2)CCC1=Cc1ccco1	PGK inhibitor 3.5µM, FEN1 inh-1 8.9µM (no result: APEX1 inh, BLM inh, RECQ1 helicase) | FEN1 inh-2 17
CN(C)CCCNc1cc(O)c2ncccc2c1	none (no result: BLM inh, RECQ1 helicase) | FEN1 inh-2 38
Cn1c(NC(=O)c2ccc(F)c(F)c2)cc(=O)n(C)c1=O	none
Cc1cc2c(=Cc3ccc(N(C)C)cc3)c3ccccc3n2[n+]1C	FEN1 inh-1 14µM (no result: APEX1 inh, BLM inh, RECQ1 helicase) | FEN1 inh-2 27
O=C(N/N=C/c1ccccc1O)c1cccc(C(F)(F)F)c1	none
COc1ccc(OC)c2c1C(=O)c1ccccc1C2=O	APEX1 inh inconclusive, FEN1 inh-1 inconclusive
COc1ccc(COCC(O)CN2CCC(CN3C(=O)c4cccc5cccc(c45)C3=O)CC2)cc1OC (stereo not given)	FEN1 inh-1 inconclusive | FEN1 inh-2 inconclusive
CN(c1cccc(NC(=O)CN(c2ccc(Cl)c(Cl)c2)S(=O)(=O)c2ccccc2)c1)S(C)(=O)=O	none
O=S(=O)(c1ccccc1)N1N=C(c2cccs2)CC1c1ccc(F)cc1 (stereo not given)	none
COc1cc(C(C)=O)ccc1COc1ccc(C(=O)OCC(=O)NC(C)(C)C)cc1OC	none
COc1ccc2noc3c2c1C(=O)c1ccccc1-3	FEN1 inh-1 inconclusive (no result: APEX1 inh, BLM inh, RECQ1 helicase) | FEN1 inh-2 inconclusive
